Results reported in PubChem BioAssay (NCATS).
Results filed as inconclusive are left out. The source made the active and inactive calls. Unless noted, calls come from the whole dose curve; as a rule, active = well fitted curve in the direction sought with a large enough effect; inconclusive = small, poorly fitted or top-dose-only effect, or another doubt; inactive = no such curve, though single readings can be large; an effect the other way counts as inactive or inconclusive.

Assays:
[1] = target: Lysosomal acid glucosylceramidase (Homo sapiens) (UniProt P04062); assay: Glucocerebrosidase-p2 (AID 348; in the data active = potency below about 10 µM; note: potency is the fitted concentration of half-maximal effect); details: purified GBA, blue fluorogenic substrate, 40 min
Lysosomal acid glucosylceramidase (Homo sapiens), sequence (P04062 whole entry, looked up): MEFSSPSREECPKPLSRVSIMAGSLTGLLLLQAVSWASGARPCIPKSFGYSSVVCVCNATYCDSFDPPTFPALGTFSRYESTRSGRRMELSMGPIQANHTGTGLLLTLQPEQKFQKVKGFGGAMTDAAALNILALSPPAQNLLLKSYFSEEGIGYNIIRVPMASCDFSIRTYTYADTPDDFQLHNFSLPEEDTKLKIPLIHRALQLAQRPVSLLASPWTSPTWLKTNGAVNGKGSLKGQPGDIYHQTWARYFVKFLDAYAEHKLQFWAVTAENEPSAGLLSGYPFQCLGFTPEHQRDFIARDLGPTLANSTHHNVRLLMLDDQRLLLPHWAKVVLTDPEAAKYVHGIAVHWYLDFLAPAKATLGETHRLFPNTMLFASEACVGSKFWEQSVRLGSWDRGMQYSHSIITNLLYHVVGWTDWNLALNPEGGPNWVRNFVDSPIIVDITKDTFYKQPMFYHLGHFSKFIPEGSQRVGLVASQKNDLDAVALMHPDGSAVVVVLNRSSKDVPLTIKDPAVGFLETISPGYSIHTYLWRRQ
In short: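 Normal human glucocerebrosidase (0.2 nM) with blue fluorogenic substrate (80 uM final) in citrate/phosphate pH 5.9 with 10mM sodium taurocholate, 0.01% tween-20; 40 min RT, NaOH/glycine stop; fluorescence Ex 365/Em 440; AC50 from a titration from 0.6 nM upwards.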

[2] = AP1 Signaling Pathway (AID 357; active = well fitted curve in either direction with a large enough effect, not every such curve was filed as active; note: % is set by controls: 0 for no effect and ±100 for the full control effect); details: ME-180 AP-1-bla reporter, EGF-induced, beta-lactamase ratio, 5 h; at 7.69 µM (top of the series) unless noted
In short: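 ME-180 cells with beta-lactamase reporter under AP-1 response element, stimulated with EC50 EGF; compounds tested in titration series, 5 h at 37 °C. CCF4 substrate added 2.5 h at room temperature; 460/530 nm emission ratio gave %activity and AC50.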

[3] = target: Cytochrome P450 1A2 (Homo sapiens) (UniProt P05177); assay: p450-cyp1a2 (AID 410; calls by dose curve; note: potency is the fitted concentration of half-maximal effect); details: recombinant CYP1A2, luciferin-ME demethylation, luminescence; series mostly up to 57 µM
Cytochrome P450 1A2 (Homo sapiens), sequence (P05177 whole entry, looked up): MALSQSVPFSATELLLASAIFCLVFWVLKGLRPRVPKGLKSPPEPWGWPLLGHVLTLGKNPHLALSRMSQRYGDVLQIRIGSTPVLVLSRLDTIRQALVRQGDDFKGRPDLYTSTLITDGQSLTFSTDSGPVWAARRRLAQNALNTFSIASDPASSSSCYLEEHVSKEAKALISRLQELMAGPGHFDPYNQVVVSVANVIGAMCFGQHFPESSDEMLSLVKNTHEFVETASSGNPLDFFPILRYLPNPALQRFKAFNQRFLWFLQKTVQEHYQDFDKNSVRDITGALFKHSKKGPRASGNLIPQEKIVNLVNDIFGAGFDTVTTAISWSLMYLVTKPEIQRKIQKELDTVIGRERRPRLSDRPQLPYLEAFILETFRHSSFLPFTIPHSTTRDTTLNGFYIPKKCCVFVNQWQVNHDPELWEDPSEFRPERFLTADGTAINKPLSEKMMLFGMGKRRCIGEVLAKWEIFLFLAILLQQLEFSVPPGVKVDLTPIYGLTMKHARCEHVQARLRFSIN
In short: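 20nM CYP1A2, 100uM Luciferin-ME (=Km), 100mM KPO4; cpd 10 min RT; +NADPH regen, 60 min RT; stop/detect 20 min; luminescence. Normalized to furafylline 57 uM = full inhibition.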

[4] = NFAT Signaling Pathway (AID 444; active = well fitted curve in either direction with a large enough effect, not every such curve was filed as active;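 note: carbachol stimulus at about its EC50 of 1 µM final; % is set by controls: 0 for no effect and ±100 for the full control effect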); details: Jurkat NFAT-bla M1, carbachol, beta-lactamase ratio, 5 h; at 7.69 µM (top of the series) unless noted
In short: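 Jurkat cells carrying an NFAT-driven β-lactamase reporter and co-transfected muscarinic M1 receptor were treated with compound plus carbachol (1 uM final, an EC50 level) for 5 h at 37 °C. CCF4 loading followed for 1 h at RT; 460/530 nm ratio gave %activity.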

[5] = Stat Signaling Pathway (AID 446; active = well fitted curve in either direction with a large enough effect, not every such curve was filed as active;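 note: ME-180 cervical cancer cells given 40 pM IL-6 alongside compound; SIE-controlled beta-lactamase reporter measured as 460/530 nm FRET emission ratio; % is set by controls: 0 for no effect and ±100 for the full control effect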); details: ME-180 SIE beta-lactamase reporter, IL-6 stimulated, 5 h; series mostly up to 7.69 µM
In short: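 Normalization used AC90 stimulation (300 pM IL-6) and AC90 inhibition (125 nM pan-JAK inhibitor at 40 pM IL-6). The underlying signal is SIE-driven beta-lactamase in ME-180 cells after 5 h IL-6 exposure with compound.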

[6] = target: Glucocorticoid receptor (Homo sapiens) (UniProt P04150); assay: GR-EFC Redistribution (AID 451; calls by dose curve; note: potency is the fitted concentration of half-maximal effect); details: CHO-K1 GR-EFC translocation, beta-gal luminescence, 2 h
Glucocorticoid receptor (Homo sapiens), sequence (P04150 whole entry, looked up, the tested form may be a part): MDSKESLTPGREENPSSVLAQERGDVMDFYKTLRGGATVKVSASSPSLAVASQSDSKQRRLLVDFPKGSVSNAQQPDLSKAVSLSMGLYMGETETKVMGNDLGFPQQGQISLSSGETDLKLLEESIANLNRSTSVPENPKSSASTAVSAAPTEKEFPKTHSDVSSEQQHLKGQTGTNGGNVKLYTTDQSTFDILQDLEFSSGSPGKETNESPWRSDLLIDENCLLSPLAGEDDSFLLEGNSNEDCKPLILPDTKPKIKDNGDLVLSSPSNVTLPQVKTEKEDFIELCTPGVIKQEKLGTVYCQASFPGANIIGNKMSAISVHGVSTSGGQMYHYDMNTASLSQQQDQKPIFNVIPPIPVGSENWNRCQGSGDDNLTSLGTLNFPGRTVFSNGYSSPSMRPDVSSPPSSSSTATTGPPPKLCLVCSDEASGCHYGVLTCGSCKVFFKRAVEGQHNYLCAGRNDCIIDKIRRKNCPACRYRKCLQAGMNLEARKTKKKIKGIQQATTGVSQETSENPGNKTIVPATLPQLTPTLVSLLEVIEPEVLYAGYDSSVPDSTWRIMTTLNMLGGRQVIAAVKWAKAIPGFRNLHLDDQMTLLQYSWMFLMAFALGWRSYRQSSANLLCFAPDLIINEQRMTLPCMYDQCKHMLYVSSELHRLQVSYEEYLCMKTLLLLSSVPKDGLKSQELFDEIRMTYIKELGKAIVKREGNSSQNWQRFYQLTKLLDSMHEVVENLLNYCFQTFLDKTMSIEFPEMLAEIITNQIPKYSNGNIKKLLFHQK
In short: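 CHO-K1 cells stably expressing nuclear-localized β-gal enzyme acceptor and GR fused C-terminally to the enzyme donor fragment; ligand-driven nuclear translocation restores β-gal by complementation. Compounds titrated up to 46 uM final, 2 h at 37 °C; luminescence read.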

[7] = target: Mitogen-activated protein kinase 10 (Mus musculus) (UniProt Q61831); assay: JNK3 AlphaScreen Assay (AID 530; active = well fitted curve in either direction with a large enough effect, not every such curve was filed as active;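 note: kinase came from lysate of stimulated human HepG2 cells; signal reports phosphorylation of biotinylated GST-cJun 1-79 at Ser73 with 10 µM ATP; % is set by controls: 0 for no effect and ±100 for the full control effect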); details: JNK3 lysate, c-Jun phosphorylation; series mostly up to 57.1 µM
In short: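 Biotinylated GST-cJun(1-79) served as substrate for JNK3 in HepG2 lysates stimulated with IL-1beta and TNF-alpha. ATP was 10 uM final, pH 7.6. Ser73 phosphorylation was quantified by AlphaScreen (680 nm excitation).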

[8] = target: Cytochrome P450 3A4 (Homo sapiens) (UniProt P08684); assay: qHTS Assay for Inhibitors and Substrates of Cytochrome P450 3A4 (AID 884); details: recombinant CYP3A4, Luciferin-PPXE luminescence; series mostly up to 57.1 µM; note: potency is the fitted concentration of half-maximal effect; nearly all actives have a fitted effect of over 50% in size
Cytochrome P450 3A4 (Homo sapiens), sequence (P08684 whole entry, looked up): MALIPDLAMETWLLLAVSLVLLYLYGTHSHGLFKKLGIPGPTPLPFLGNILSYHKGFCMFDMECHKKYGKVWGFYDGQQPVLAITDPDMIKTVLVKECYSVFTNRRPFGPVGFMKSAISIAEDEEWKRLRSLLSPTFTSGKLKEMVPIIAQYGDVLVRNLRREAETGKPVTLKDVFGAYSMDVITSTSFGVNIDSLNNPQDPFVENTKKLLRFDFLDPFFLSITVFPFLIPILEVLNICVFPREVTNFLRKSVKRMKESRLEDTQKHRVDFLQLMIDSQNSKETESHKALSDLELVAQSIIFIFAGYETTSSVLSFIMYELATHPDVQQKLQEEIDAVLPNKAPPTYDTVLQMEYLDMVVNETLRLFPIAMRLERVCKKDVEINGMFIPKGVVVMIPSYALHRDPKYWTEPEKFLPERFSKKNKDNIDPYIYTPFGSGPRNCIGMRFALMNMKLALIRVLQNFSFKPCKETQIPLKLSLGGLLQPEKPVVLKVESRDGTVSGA
In short: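 Luminescent readout of luciferin produced by CYP3A4 (20 nM) dealkylation of Luciferin-PPXE, 25 uM (its KM). NADPH-driven reaction ran 60 min at RT after 10 min compound preincubation; data scaled to 57 uM ketoconazole as 100% inhibition.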

[9] = target: Cytochrome P450 3A4 (Homo sapiens) (UniProt P08684); assay: qHTS Assay for Activators of Cytochrome P450 3A4 (AID 885); details: recombinant CYP3A4, Luciferin-PPXE luminescence, 60 min; series mostly up to 57.1 µM; note: nearly all actives have a fitted effect of over 65% in size
In short: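 Human CYP3A4 dealkylates Luciferin-PPXE to luciferin, which luciferase detection converts to light. Substrate was at its KM (25uM), buffer 200mM KPO4, reaction 60 min at RT.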

[10] = target: Dual specificity protein kinase CLK4 (Homo sapiens) (UniProt Q9HAZ1); assay: qHTS Assay for Inhibitors of CDC-like Kinase 4 (ADP-Glo Assay) (AID 1771); details: recombinant CLK4, ADP-Glo luminescence; series mostly up to 80 µM; note: nearly all actives have a fitted effect of over 70% in size; note: potency is the fitted concentration of half-maximal effect
Dual specificity protein kinase CLK4 (Homo sapiens), sequence (Q9HAZ1 whole entry, looked up): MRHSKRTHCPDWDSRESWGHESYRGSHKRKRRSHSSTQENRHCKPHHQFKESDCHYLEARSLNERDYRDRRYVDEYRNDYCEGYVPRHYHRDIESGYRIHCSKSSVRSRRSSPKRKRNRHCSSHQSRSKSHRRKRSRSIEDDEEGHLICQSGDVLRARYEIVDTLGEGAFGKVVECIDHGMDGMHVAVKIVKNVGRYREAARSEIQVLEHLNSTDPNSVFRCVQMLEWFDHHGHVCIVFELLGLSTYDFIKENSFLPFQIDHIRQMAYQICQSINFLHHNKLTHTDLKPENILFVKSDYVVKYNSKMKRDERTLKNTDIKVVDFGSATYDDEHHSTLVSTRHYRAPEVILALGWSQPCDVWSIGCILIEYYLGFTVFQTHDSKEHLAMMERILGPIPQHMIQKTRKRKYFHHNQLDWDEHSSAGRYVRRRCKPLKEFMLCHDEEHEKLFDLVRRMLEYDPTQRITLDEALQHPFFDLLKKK
In short: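 25 nM Clk4, 100 uM RS peptide, 1 uM ATP (final); 2 mM MgCl2, 0.5 mM EGTA, 2.5 mM DTT, 0.01% Triton X-100; 1 hr RT. ADP-Glo readout: ATP depletion 45 min, conversion/luciferase 30 min, luminescence.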

[11] = target: Dual specificity protein kinase CLK4 (Homo sapiens) (UniProt Q9HAZ1); assay: qHTS Assay for Inhibitors of CDC-like Kinase 4 (ADP-FP Assay) (AID 1795); details: Transcreener ADP fluorescence polarization; series mostly up to 50 µM; note: nearly all actives have a fitted effect of over 60% in size; note: potency is the fitted concentration of half-maximal effect
In short: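 Kinase activity was measured as ADP production using Transcreener orange tracer (4 nM) and ADP antibody (1 ug/mL) fluorescence polarization, with ADP calculated from a calibration curve. The 1 h reaction contained 6.25 nM Clk4, 1 uM ATP and 100 uM RS peptide at pH 7.5 with Mg2+.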

[12] = target: Ubiquitin carboxyl-terminal hydrolase 1 (Homo sapiens) (UniProt O94782); assay: Inhibitors of USP1/UAF1: Pilot qHTS (AID 504865); details: purified USP1/UAF1, Ub-rhodamine cleavage fluorescence; series mostly up to 54.9 µM; note: nearly all actives have a fitted effect of over 35% in size; note: potency is the fitted concentration of half-maximal effect
Ubiquitin carboxyl-terminal hydrolase 1 (Homo sapiens), sequence (O94782 whole entry, looked up): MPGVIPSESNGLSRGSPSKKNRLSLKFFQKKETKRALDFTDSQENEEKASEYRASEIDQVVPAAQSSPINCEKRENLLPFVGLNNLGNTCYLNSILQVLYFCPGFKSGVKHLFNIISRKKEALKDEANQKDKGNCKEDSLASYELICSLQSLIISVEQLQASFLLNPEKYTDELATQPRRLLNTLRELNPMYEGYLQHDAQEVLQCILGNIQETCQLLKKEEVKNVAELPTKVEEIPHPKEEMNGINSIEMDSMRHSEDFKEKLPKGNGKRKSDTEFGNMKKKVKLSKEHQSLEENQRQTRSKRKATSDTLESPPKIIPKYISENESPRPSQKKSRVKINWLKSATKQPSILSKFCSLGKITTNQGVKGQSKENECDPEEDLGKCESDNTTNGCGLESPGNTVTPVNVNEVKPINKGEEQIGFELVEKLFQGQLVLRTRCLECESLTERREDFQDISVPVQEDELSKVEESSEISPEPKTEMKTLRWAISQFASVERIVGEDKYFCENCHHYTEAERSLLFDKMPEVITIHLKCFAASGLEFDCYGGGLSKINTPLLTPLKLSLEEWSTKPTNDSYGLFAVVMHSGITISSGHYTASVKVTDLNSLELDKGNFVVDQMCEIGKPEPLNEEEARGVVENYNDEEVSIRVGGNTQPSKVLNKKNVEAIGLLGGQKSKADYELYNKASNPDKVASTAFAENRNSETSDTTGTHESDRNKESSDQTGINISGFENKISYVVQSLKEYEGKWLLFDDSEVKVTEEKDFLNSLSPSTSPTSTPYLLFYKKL
In short: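 Deubiquitinase activity followed as kinetic rhodamine fluorescence release from 150 nM Ub-Rho. 1 nM USP1/UAF1 with compound, after 15 min room-temperature preincubation, in HEPES pH 7.8 buffer containing TCEP, EDTA, BSA and Tween-20.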

[13] = target: Cytochrome P450 2C19 (Homo sapiens) (UniProt P33261); assay: qHTS Assay for Inhibitors and Substrates of Cytochrome P450 2C19 (AID 899); details: recombinant CYP2C19, luciferin-H EGE luminescence; series mostly up to 57.1 µM; note: potency is the fitted concentration of half-maximal effect; nearly all actives have a fitted effect of over 60% in size
Cytochrome P450 2C19 (Homo sapiens), sequence (P33261 whole entry, looked up): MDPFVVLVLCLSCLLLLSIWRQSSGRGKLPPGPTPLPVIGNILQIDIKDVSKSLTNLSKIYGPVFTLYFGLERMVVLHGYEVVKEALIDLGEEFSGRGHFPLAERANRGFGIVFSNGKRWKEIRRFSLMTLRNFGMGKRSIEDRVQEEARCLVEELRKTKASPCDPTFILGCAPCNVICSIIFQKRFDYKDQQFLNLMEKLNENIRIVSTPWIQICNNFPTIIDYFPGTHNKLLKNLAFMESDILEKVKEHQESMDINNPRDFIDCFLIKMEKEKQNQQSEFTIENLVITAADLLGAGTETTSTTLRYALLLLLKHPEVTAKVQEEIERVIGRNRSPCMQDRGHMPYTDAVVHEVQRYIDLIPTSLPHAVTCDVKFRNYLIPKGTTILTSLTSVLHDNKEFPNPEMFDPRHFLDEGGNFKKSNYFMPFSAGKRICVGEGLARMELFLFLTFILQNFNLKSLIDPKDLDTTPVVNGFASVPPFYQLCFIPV
In short: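 Human CYP2C19 (5nM) with Luciferin-H EGE at 10uM (its KM) in 50mM KPO4 was preincubated with compound for 10 min at 37C. NADPH regeneration started a 60 min 37C reaction. Luciferin was read by luminescence, normalized to 57uM ketoconazole.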

[14] = target: Dual specificity protein kinase CLK4 (Homo sapiens) (UniProt Q9HAZ1); assay: qHTS Assay for Inhibitors of CDC-like Kinase 4 (Kinase-Glo Assay) (AID 1770); details: recombinant Clk4, Kinase-Glo ATP depletion luminescence; series mostly up to 66.7 µM; note: nearly all actives have a fitted effect of over 65% in size; note: potency is the fitted concentration of half-maximal effect
In short: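 Luminescent ATP-depletion read-out (Kinase-Glo) after 4.5 h room-temperature reaction of Clk4 (25 nM final) with RS peptide (100 uM) and ATP (1 uM), pH 7.5 Tris buffer with MgCl2 and DTT.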

[15] = target: Glucocorticoid receptor (Homo sapiens) (UniProt P04150); assay: GR-GFP Redistribution (AID 450;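 active = compounds whose dose series gives a full or clear partial fitted curve of increased nuclear translocation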; note: potency is the fitted concentration of half-maximal effect); details: U2OS GR-GFP nuclear translocation, laser cytometry, 2 h
[16] = target: 3',5'-cyclic-AMP phosphodiesterase 4B (Homo sapiens) (UniProt Q07343); assay: qHTS Assay for Inhibitors of PDE-IV (AID 607; active = well fitted activation curve with a large enough effect in the main read-out, with a control signal flat, not every such curve was filed as active; note: % of control where 0% means no effect); details: HEK293 ACTOne CNG channel cells, membrane potential fluorescence; series mostly up to 22.9 µM
3',5'-cyclic-AMP phosphodiesterase 4B (Homo sapiens), sequence (Q07343 whole entry, looked up): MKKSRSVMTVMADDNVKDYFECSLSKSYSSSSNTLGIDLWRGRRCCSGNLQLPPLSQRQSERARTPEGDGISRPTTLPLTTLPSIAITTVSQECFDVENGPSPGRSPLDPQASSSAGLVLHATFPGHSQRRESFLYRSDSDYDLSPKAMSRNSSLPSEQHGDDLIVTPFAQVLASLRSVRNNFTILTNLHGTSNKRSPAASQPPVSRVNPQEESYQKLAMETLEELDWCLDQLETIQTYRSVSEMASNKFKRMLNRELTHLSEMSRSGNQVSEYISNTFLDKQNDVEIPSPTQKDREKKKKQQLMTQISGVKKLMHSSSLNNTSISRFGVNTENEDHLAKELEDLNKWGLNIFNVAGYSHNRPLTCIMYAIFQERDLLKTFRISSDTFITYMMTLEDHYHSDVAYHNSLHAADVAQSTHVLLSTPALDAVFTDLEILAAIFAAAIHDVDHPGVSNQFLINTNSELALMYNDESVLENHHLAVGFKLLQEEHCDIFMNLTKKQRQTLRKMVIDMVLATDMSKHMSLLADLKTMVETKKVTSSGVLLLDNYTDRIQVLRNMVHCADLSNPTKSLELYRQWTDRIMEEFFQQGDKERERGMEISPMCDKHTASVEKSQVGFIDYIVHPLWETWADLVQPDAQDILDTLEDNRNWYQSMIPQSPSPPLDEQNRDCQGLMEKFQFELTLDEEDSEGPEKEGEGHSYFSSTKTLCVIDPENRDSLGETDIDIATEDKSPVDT
In short: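 HEK293 ACTOne cells with CNG channel (1000/well), endogenous PDE4; membrane potential dye, compounds up to 22.9 uM final. Fluorescence Ex 535/Em 590; RO 20-1724 (100 uM final) as reference.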

[17] = qHTS Assay for Identification of Small Molecule Agonists for Hypoxia Response Element Signaling Pathway (AID 914; active = well fitted activation curve with a large enough effect in the signal ratio, with a control signal flat, not every such curve was filed as active; the % refers to the signal ratio; note: potency is the fitted concentration of half-maximal effect; for activation: % of control where 0% means no effect); details: ME-180 (cervical carcinoma) HRE-bla reporter, beta-lactamase ratio, CoCl2, 17 h; activation: stronger effect = higher value
In short: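 Reporter activity (beta-lactamase, CCF4 460nm/530nm ratio) in HRE-bla ME-180 cells is recorded after 17 h compound exposure with EC50 CoCl2 at 37 degrees Celsius. AC50 values come from titration data.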

[18] = target: Cytochrome P450 2D6 (Homo sapiens) (UniProt P10635); assay: qHTS Assay for Inhibitors and Substrates of Cytochrome P450 2D6 (AID 891); details: recombinant CYP2D6, luciferin-ME EGE luminescence; series mostly up to 57.1 µM; note: potency is the fitted concentration of half-maximal effect; nearly all actives have a fitted effect of over 60% in size
In short: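 Luminescent read-out of luciferin formed by 5 nM human CYP2D6 demethylating 30 uM Luciferin-ME EGE (Km level) over 60 min at room temperature after NADPH regeneration addition. Data normalized to full inhibition by 1.43 uM quinidine.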

CN(Cc1ccco1)c1cc(-c2ccc3c(c2)OCO3)ncn1
active: Potency [3] 0.501 µM | Potency [8] 3.98 µM | Potency [10] 3.16 µM | Potency [11] 2.51 µM
inactive: Potency [1] > 11.4 µM | activity change, negative = inhibition [2] -0.29% | activity change, negative = inhibition [4] -0.867% | outcome [5] | Potency [6] > 46 µM | Potency [7] | outcome [9] | Potency [12]

Clc1ccccc1-c1nc(Nc2ccncc2)c2ccccc2n1
active: Potency [3] 0.501 µM | Potency [8] 3.98 µM | Potency [13] 5.01 µM | Potency [14] 7.94 µM | Potency [10] 7.94 µM
inactive: activity change, negative = inhibition [2] -2.96% | activity change, negative = inhibition [4] 8.97% | outcome [5] | Potency [6] > 46 µM | Potency [7] | outcome [9]

N#Cc1cccc(-c2ccc3ncnc(NCc4cccs4)c3c2)c1
inactive: Potency [1] > 11.4 µM | outcome [5] | Potency [15] > 46 µM | Potency [6] > 46 µM | Potency [7] | Potency [16] | outcome [9]
active: Potency [3] 0.1 µM | Potency [8] 3.16 µM | Potency [14] 10 µM | Potency [10] 8.91 µM | Potency [12] 22.4 µM

CN(C)C(=O)c1ccc(-c2cc(NCc3ccccc3)ncn2)cc1
inactive: activity change, negative = inhibition [2] -9.2% | activity change, negative = inhibition [4] 27.8% | outcome [5] | Potency [15] > 46 µM | Potency [6] > 46 µM | Potency [7] | Potency [16] | Potency [12]
active: Potency [3] 12.6 µM | Potency [14] 25.1 µM | Potency [10] 31.6 µM

CN1CCN(c2ncnc3ccc(-c4ccccc4C(F)(F)F)cc23)CC1
inactive: Potency [1] > 11.4 µM | activity change, negative = inhibition [4] -19.6% | outcome [5] | Potency [15] > 46 µM | Potency [6] > 46 µM | Potency [7] | Potency [14] | Potency [10] | Potency [12]

CS(=O)(=O)Nc1cccc(-c2nc(Nc3ccncc3)c3ccccc3n2)c1
active: Potency [1] 7.2 µM | Potency [3] 0.631 µM | Potency [8] 3.98 µM | Potency [13] 5.01 µM | Potency [14] 12.6 µM | Potency [10] 10 µM
inactive: activity change, negative = inhibition [2] -17.9% | outcome [5] | Potency [15] > 46 µM | Potency [6] > 46 µM | Potency [7] | outcome [9] | Potency [12]

Cc1nc2cnc(Oc3cccc(Cl)c3)nc2n(Cc2ccc(F)cc2)c1=O
inactive: Potency [1] > 11.4 µM | activity change, negative = inhibition [4] -21.7% | outcome [5] | Potency [15] > 9.22 µM | Potency [6] > 46 µM | Potency [7] | Potency [16] | Potency [14] | Potency [10] | Potency [12]

COc1ccc(-n2c(=O)c(-c3cccs3)nc3cnc(N4CCN(C)CC4)nc32)cc1
inactive: Potency [1] > 11.4 µM | activity change, negative = inhibition [2] 8.48% | activity change, negative = inhibition [4] 4.91% | outcome [5] | Potency [15] > 9.22 µM | Potency [6] > 46 µM | Potency [16] | outcome [9] | Potency [10] | Potency [11] | Potency [12]
active: Potency [3] 2.51 µM

COc1ccc(Oc2ncc3nc(-c4cc(F)cc(F)c4)c(=O)n(C4CC4)c3n2)cc1
inactive: Potency [1] > 11.4 µM | activity change, negative = inhibition [2] -9.27% | activity change, negative = inhibition [4] -5.46% | outcome [5] | Potency [15] > 9.22 µM | Potency [6] > 46 µM | Potency [7] | Potency [14] | Potency [10] | Potency [12]

COc1ncc2nc(-c3cccs3)c(=O)n(CCC#N)c2n1
inactive: Potency [1] > 11.4 µM | activity change, negative = inhibition [2] 10.4% | activity change, negative = inhibition [4] 8.94% | outcome [5] | Potency [15] > 9.22 µM | Potency [6] > 46 µM | Potency [7] | outcome [9] | activation [17] 25.6% | Potency [14] | Potency [11] | Potency [12]
active: Potency [3] 6.31 µM

CC(=O)NCCNc1nc(-c2cccc(C#N)c2)nc2ccccc12
inactive: Potency [1] > 11.4 µM | activity change, negative = inhibition [2] 2.77% | activity change, negative = inhibition [4] 12.4% | outcome [5] | Potency [6] > 46 µM | Potency [7] | Potency [16] | Potency [12]
active: Potency [14] 28.2 µM

CN(C)c1ccc(-c2cncnc2NCCN2CCOCC2)cc1
inactive: Potency [1] > 11.4 µM | outcome [5] | Potency [15] > 46 µM | Potency [6] > 46 µM | Potency [7] | Potency [16] | outcome [9] | Potency [14] | Potency [10] | Potency [12]
active: Potency [3] 15.8 µM | Potency [8] 3.16 µM | Potency [13] 6.31 µM | Potency [17] 1.26 µM

COCCn1c(=O)c(-c2cccc(C#N)c2)nc2cnc(Oc3cccc(Cl)c3)nc21
inactive: Potency [1] > 11.4 µM | activity change, negative = inhibition [2] -5.9% | activity change, negative = inhibition [4] -4.85% | outcome [5] | Potency [15] > 9.22 µM | Potency [6] > 46 µM | Potency [7] | Potency [16] | Potency [14] | Potency [10] | Potency [12]

CCNc1ncc2nc(-c3ccccc3)c(=O)n(CCC#N)c2n1
active: Potency [3] 3.16 µM | Potency [18] 0.501 µM
inactive: Potency [1] > 11.4 µM | activity change, negative = inhibition [2] -3.6% | activity change, negative = inhibition [4] 27.9% | Potency [15] > 9.22 µM | Potency [6] > 46 µM | Potency [7] | outcome [9] | Potency [14] | Potency [10] | Potency [12]
